In PubChem BioAssay (NCATS):
Inconclusive results are not listed. The source made the active and inactive calls. The call rests on the fitted dose curve; in most records, active means well fitted inhibition curve with a large enough effect; inconclusive means small, poorly fitted or top-dose-only effect; inactive means flat fitted curve, though single readings scatter.

Assays:
Test in all cases: qHTS profiling for inhibitors of Plasmodium falciparum proliferation (AID 504749); further: nearly all actives have a fitted effect of over 60% in size
Conditions in all cases: P. falciparum in erythrocytes, SYBR Green DNA, 72 h; series mostly up to 28.7 µM
HB3 = test system: HB3
Method in brief: (§1)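 SYBR Green fluorescence (ex 485 nm, em 535 nm) reports parasite DNA after 72 h compound exposure of infected red cells at 0.3% parasitemia, 2.5% hematocrit; signal normalized to 0.29 uM artemisinin and vehicle wells.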

ICS = test system: ICS
Method in brief: as §1

JCK = test system: JCK
Method in brief: as §1

N140 = test system: N140
Method in brief: as §1

P93_24 = test system: P93_24
Method in brief: as §1

P94_40 = test system: P94_40
Method in brief: as §1

PAD = test system: PAD
Method in brief: as §1

PC15 = test system: PC15
Method in brief: as §1

PC26 = test system: PC26
Method in brief: as §1

PC49 = test system: PC49
Method in brief: as §1

Measured: outcome

CCc1cccc2c3c([nH]c12)[C@@](CC)(CC(=O)O)OCC3
inactive: HB3 | ICS | JCK | N140 | P93_24 | P94_40 | PAD | PC15 | PC26 | PC49

CCOC(=O)C(CCc1ccccc1)NC(C)C(=O)N1Cc2ccccc2CC1C(=O)O (centres undefined)
inactive: HB3 | ICS | JCK | N140 | P94_40 | PAD | PC15 | PC26 | PC49
